Several values for one entry are separate records, joined by “and”; a condition that tells them apart may be missing. Equal values may be shown once. Hit rate of the full screen: of about 110,000 compounds, about 190 (0.17%) were called active. Rule as the data show it: active = inhibition above about 50%; inactive = the rest. The sample as a whole holds a higher share of actives than the screen did. Results with a measured potency or affinity are listed apart. A structure can be active in one record and inactive in another.
molecular target: Dual specificity protein phosphatase 6 (Rattus norvegicus) (UniProt Q64346); experiment: MKP-3 phosphatase inhibitors, primary screen, biochemical, rat enzyme, in vitro (AID 425); conditions: recombinant MKP-3 phosphatase activity, fluorescence; at 20 µM; stronger effect = higher value;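 also: plate controls were vehicle for no effect and reference inhibitor for full effect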
Sequence (Q64346 whole entry, looked up): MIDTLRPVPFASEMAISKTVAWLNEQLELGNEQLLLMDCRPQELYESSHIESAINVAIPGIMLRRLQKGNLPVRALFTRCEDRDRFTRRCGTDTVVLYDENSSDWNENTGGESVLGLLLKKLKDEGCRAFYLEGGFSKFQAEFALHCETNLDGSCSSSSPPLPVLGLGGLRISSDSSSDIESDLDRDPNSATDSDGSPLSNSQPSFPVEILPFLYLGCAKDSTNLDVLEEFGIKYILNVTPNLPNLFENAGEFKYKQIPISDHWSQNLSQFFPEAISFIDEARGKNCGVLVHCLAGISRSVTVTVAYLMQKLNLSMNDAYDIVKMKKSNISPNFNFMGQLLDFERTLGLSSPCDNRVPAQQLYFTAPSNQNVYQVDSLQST

Row | SMILES | inhibition
1 | Cc1nc(SCC(=O)Nc2ccc(F)cc2)c2oc3ccccc3c2n1 | -2.1% (inactive)
2 | COc1cccc(C(=O)NNC(N)=O)c1 | -2.5% (inactive)
3 | CC1(C)CC(=O)c2nc(NC(=O)CSC(=O)c3ccccc3)sc2C1 | 0.6% (inactive)
4 | COC(=O)c1c(NC(=O)c2cncc(Br)c2)sc2c1CCC2 | -14% (inactive)
5 | CCOc1ccc(N(CC(=O)NCc2ccc(OC)cc2)S(=O)(=O)c2ccc(Br)cc2)cc1 | -0.5% (inactive)
6 | Cc1cccc(N2C(=O)/C(=C/c3ccccc3[N+](=O)[O-])SC2=S)c1 | 120% (active)
7 | Cc1cc(C)nc(Sc2c(C)nn(-c3ccccc3)c2C)n1 | -0.6% (inactive)
8 | O=C1NC(=S)S/C1=C\c1ccccc1OS(=O)(=O)c1ccc([N+](=O)[O-])cc1 | 1.6% (inactive)
9 | Cc1ccc(S(=O)(=O)/N=C2/C=C(S(=O)(=O)c3ccc(C)cc3)C(=O)c3ccccc32)cc1 | 20.6% (inactive)
10 | CCN1CCOC(c2ccccc2)C(C(=O)OC)C1C(=O)OC (stereo not given) | 49.2% (inactive)
11 | C=CCN1C(=O)/C(=C/c2ccc(Cl)cc2)C(=O)NC1=S | 1.8% (inactive)
12 | Cc1ccc(S(=O)(=O)N=C2C=CC(=O)C=C2)c(C)c1 | 7.6% (inactive)
13 | Cc1nnc(NC(=O)CSc2cn(Cc3ccccc3)c3ccccc23)s1 | -5.8% (inactive)
14 | COc1ccc(OC)c(CNC(=O)COc2cc(=O)n(C)c3ccccc23)c1 | -0.9% (inactive)
15 | O=C(CCCCC(=O)NCc1cccs1)NCc1cccs1 | -5.6% (inactive)
16 | O=C(Nc1ccc(C(=O)N2CCOCC2)cc1)Nc1cccc2ccccc12 | 2% (inactive)
17 | CC(=O)c1ccc(N2C(=O)c3c(Cl)c(Cl)c(Cl)c(Cl)c3C2=O)cc1 | 1.4% (inactive)
18 | Cc1c(Cl)cccc1N=C1NC(=O)/C(=C/c2ccc(OC(C)C)cc2)S1 | 3.5% (inactive)
19 | CC(=O)NN1C(=O)/C(=C\c2ccc(O)c([N+](=O)[O-])c2)SC1=S | 1.4% (inactive)
20 | CC(=O)C(C(C)=O)C1=C(Cl)C(=O)C(=O)c2ccccc21 | 71% (active)
21 | O=C(/C=C/c1ccco1)Nc1ccc(Cl)c(Cl)c1 | 10.7% (inactive)
22 | O=S(=O)(O)c1cccc2c(N=Cc3cc(Cl)cc(Cl)c3O)cccc12 | 0.7% (inactive)
23 | COc1cccc(C2/C(=C(\O)c3c(C)nc4c(C)cccn34)C(=O)C(=O)N2CCCN(C)C)c1 (stereo not given) | -2.7% (inactive)
24 | CC(C)Cn1c(=S)[nH]c2sc3c(c2c1=O)CC(C)(C)OC3 | 3.9% (inactive)

Row | SMILES | inhibition
25 | N#Cc1c(N)nc2c(c1-c1ccc3c(c1)OCO3)CCCCC2 | -0.9% (inactive)
26 | COc1ccc(CCNC(=O)C2CCN(S(=O)(=O)N3CCCCC3)CC2)cc1OC | -1.4% (inactive)
27 | COC(=O)c1cc(C(=O)OC)cc(S(=O)(=O)O)c1 | -0.1% (inactive)
28 | CC(C)Cc1cc(C(=O)NCCN2CCOCC2)no1 | -10.2% (inactive)
29 | Cc1ccc(/C=N/n2cnnc2)cc1[N+](=O)[O-] | -0.6% (inactive)
30 | CCOC(=O)c1ccc(N2C(=O)C(O)=C(C(C)=O)C2c2ccccn2)cc1 (stereo not given) | -5.9% (inactive)
31 | COc1ccc(C2C(C(C)=O)=C(O)C(=O)N2c2nc3ccccc3s2)c(OC)c1 (stereo not given) | -1.5% (inactive)
32 | CCCCCCCC(=O)N/N=C/c1c[nH]c2ccccc12 | 4.3% (inactive)
33 | Cc1ccc(C)n1-c1ccc(CC(=O)O)cc1 | 25.5% (inactive)
34 | O=C(c1ccc(N2CCN(C(=O)c3ccccc3F)CC2)cc1)c1cccc(F)c1 | 4.1% (inactive)
35 | CCC(C(=O)NC1CCCC1)N(C(=O)Cn1nnc(-c2ccc(C)o2)n1)C(C)(C)C (stereo not given) | -14.3% (inactive)
36 | CCOc1ccccc1NC(=O)c1c(NC(=O)c2cccc(F)c2)sc2c1CCC(C)C2 (stereo not given) | 3.6% (inactive)
37 | COC(=O)c1c(N=CN(C)C)c(C#N)c(C)n1-c1ccccc1 | 4.3% (inactive)
38 | O=C1c2ccccc2C(=O)c2c1c(-c1ccccc1)nn2-c1ccccc1 | 1.2% (inactive)
39 | COc1cc(/C=C2\SC(=S)N(c3ccc(C)cc3C)C2=O)cc(Br)c1O | -2.7% (inactive)
40 | O=C(c1ccccc1)c1ccc(N=Cc2ccc([N+](=O)[O-])s2)cc1 | 62.2% (active)
41 | O=C1NN(c2ccccc2)C(=O)/C1=C/c1ccc(-c2ccccc2[N+](=O)[O-])o1 | 16% (inactive)
42 | CCOC(=O)CNC(=O)CSc1nnc(Cn2cnc3ccccc32)n1C | -4.9% (inactive)
43 | Oc1c(Br)cc(Br)cc1C=Nc1ccc(Cl)c2cccnc12 | 98.2% (active)
44 | Oc1ccc(N=Nc2ccc(Cl)cc2)c2cccnc12 | 2.7% (inactive)
45 | CCOc1ccc2nc(SC3CC(=O)N(c4ccccc4C)C3=O)sc2c1 (stereo not given) | 0.7% (inactive)
46 | Cc1ccc(-c2ccc(C=C3C(=O)NC(=O)NC3=O)o2)c(Br)c1 | 26.6% (inactive)
47 | Cc1ccc(-c2ccccc2)n1-c1ccc(Cl)c(C(=O)O)c1 | 4.5% (inactive)
48 | COc1cc(/C=C2\NC(=S)NC2=O)c([N+](=O)[O-])cc1OC | 13.3% (inactive)

Row | SMILES | inhibition
49 | CCOC(=O)C1=C(C)NC2=C(C(=O)CCC2)C1c1ccc(OCc2cccc(F)c2)c(OC)c1 (stereo not given) | 2.1% (inactive)
50 | O=C(/C=C/c1ccco1)/C=C/c1ccc(-c2ccc(Cl)c(Cl)c2)o1 | 75.1% (active)
51 | CCOC(=O)c1sc2nc(SCC(=O)NCc3ccco3)n(Cc3ccccc3)c(=O)c2c1C | -3.7% (inactive)
52 | CC1(C)CC(=O)C2=C(C1)OC1=C(C(=O)CC(C)(C)C1)C2c1ccc(-c2nnc(N)s2)cc1 | 5.6% (inactive)
53 | COc1c(Cl)cc(C(=O)Nc2ccc(N3CCOCC3)cc2)cc1Cl | 3.1% (inactive)
54 | Cc1ccc(NC(=O)Cn2nc(C)c3ccccc3c2=O)cc1F | -2.5% (inactive)
55 | O=c1c[n+]([O-])c2ccccc2n1OCc1ccccc1 | 0% (inactive)
56 | O=C1c2ccccc2-c2onc3c(Br)cc(O)c1c23 | 87.7% (active)
57 | CCOc1ccc(N2C(=O)/C(=C/c3ccc(I)o3)C(=O)NC2=S)cc1 | 107% (active)
58 | Cc1ccc(OCC(=O)N/N=C\c2ccc(-c3ccc([N+](=O)[O-])cc3)o2)cc1 | -0.5% (inactive)
59 | N#Cc1ccc2c(c1)nc1c3cccc4cccc(c(=O)n21)c43 | 66.7% (active)
60 | CCOC(=O)c1nnn(-c2nonc2N)c1CNC(C)C | 6.2% (inactive)
61 | COc1ccccc1CNC(=O)c1ccc(NC(C)=O)cc1 | 2.6% (inactive)
62 | O=C(NC(Cc1ccccc1)C(=O)N1CCN(c2ccccn2)CC1)c1ccco1 (stereo not given) | -1.1% (inactive)
63 | O=C(c1ccco1)N1CCN(S(=O)(=O)c2ccc(Br)s2)CC1 | -14.7% (inactive)
64 | COC(=O)c1ccc(Nc2ncnc3c2cnn3-c2cccc(C)c2)cc1 | -5% (inactive)
65 | N#Cc1c(N2CCCCC2)nc(N2CCCCC2)c2c1CCN(Cc1ccccc1)C2 | 3.8% (inactive)
66 | CCc1c(C)c2ccc(OCC(C)=O)c(C)c2oc1=O | 5.8% (inactive)
67 | Oc1cccc(C=Nc2ccccc2)c1O | 120% (active)
68 | Cc1c(C#N)c2nc3ccccc3n2c(=O)/c1=C/c1sc2ccccc2c1O | 4.2% (inactive)
69 | CCSc1nc(N)c2c3c(sc2n1)COC(C)(CC)C3 (stereo not given) | 3.9% (inactive)
70 | CCOCCOC(=O)c1cccc(NC(=O)/C=C/c2ccc(Cl)cc2Cl)c1 | 3.2% (inactive)
71 | O=C(NC(Nc1ccc([N+](=O)[O-])cc1)C(Cl)(Cl)Cl)c1cccc(I)c1 (stereo not given) | 1.1% (inactive)
72 | COc1ccc(C2SC(C)C(=O)N2c2ccc(C)cc2)cc1 (stereo not given) | -0.4% (inactive)

Row | SMILES | inhibition
73 | O=C(O)c1cc(O)ccc1NC(=O)C(c1ccccc1)c1ccccc1 | 4.4% (inactive)
74 | Cn1c(CCNC(=O)c2ccccc2F)nnc1SCc1nc2ccccc2c(=O)[nH]1 | -5.4% (inactive)
75 | COc1ccc(Cn2c3nc4ccccc4nc3c3c(=O)n(Cc4ccco4)cnc32)cc1 | 2.5% (inactive)
76 | O=[N+]([O-])c1cccc2c1NC(c1ccc(F)cc1)C1CC=CC21 (stereo not given) | -0.5% (inactive)
77 | COc1ccc(S(=O)(=O)N=C2C=CC(=NS(=O)(=O)c3ccc(OC)cc3)C=C2)cc1 | 1.8% (inactive)
78 | COc1cc(C=C2C(=O)c3ccccc3C2=O)cc(Br)c1OCC(=O)O | 3.3% (inactive)
79 | O=C(CCCN1CCC(c2ccccc2)C1)c1ccc2c(c1)OCCO2 (stereo not given) | -3.4% (inactive)
80 | COC(=O)c1cc2c([nH]c3ccccc32)c(C)n1 | -4% (inactive)
81 | CCC(C)NC(=O)/C(=C\c1ccc(OC(C)=O)c(OC)c1)NC(C)=O (stereo not given) | 97.1% (active)
82 | O=[N+]([O-])c1cccc(S(=O)(=O)/N=C(/Nc2ccccc2)c2ccccc2)c1 | 0.1% (inactive)
83 | CC(C)(C)NC(=O)C(=O)N/N=C/c1ccc(Cl)cc1 | -3.9% (inactive)
84 | Cc1nc2c3ccccc3n(CC#N)c(=O)n2n1 | -2.1% (inactive)
85 | O=C(NN1C(=O)/C(=C/c2cc3c(cc2[N+](=O)[O-])OCO3)SC1=S)c1ccccc1Cl | 8.9% (inactive)
86 | COC(=O)c1c2nc3ccccc3sc-2cc(=O)c1N | 122% (active)
87 | CCOc1ccc(NC(=O)CSC(N)=O)cc1 | -0.4% (inactive)
88 | COc1cc2cc(=O)n(Cc3ccccc3)c(C)c2cc1OC | 70.3% (active)
89 | COC(=O)c1ccccc1OCc1cccc(C)n1 | -5.5% (inactive)
90 | Cc1ccc(S(=O)(=O)N(C)CCCC(=O)N2CCN(C=O)CC2)cc1 | -5.2% (inactive)
91 | CN(C)CCCNC(=O)c1ccc(F)cc1 | -0.5% (inactive)
92 | N#CC1=C(N)N(c2ccccc2)C(c2ccco2)C1(C#N)C#N (stereo not given) | -9.8% (inactive)
93 | COc1ccc(Cl)cc1C(=O)Nc1nc2ccc(S(C)(=O)=O)cc2s1 | 3.8% (inactive)
94 | Oc1ccc(N=Cc2ccc(O)c(O)c2)cc1 | 69.4% (active) and -3.7% (inactive)
95 | COc1cc2c(=O)n(Cc3ccccc3)c(=O)n(CC(=O)C(C)(C)C)c2cc1OC | 4% (inactive)
